Most compounds without a hit are left out; they make up all but 21% or so of the library.
NS1 function inh = inhibitors of influenza NS1 protein function. Potency, µM (series often up to 46.1 µM). 270,000 tested, 0.4% active. AID 2326; calls by dose curve; note: actives are rising curves; nearly all actives have a fitted effect of over 50% in size
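Compounds were scored for reversing the slow growth caused by influenza A NS1 in S. cerevisiae, measured by optical density at 600 nm. Assay medium contained 2% galactose at pH 6.0; NS1-free yeast of the same strain were the positive control.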
CHX counter = counter-screen hit for Shiga toxin inhibitors, cycloheximide; cell reporter, cycloheximide protein synthesis inhibition counterscreen; 300,000 tested, 12% active; max response, %; AID 2314; in the data active = max response mostly above about 13%, no sharp cut-off; inactive = mostly below about 14%; note: read at 38.3 µM for the half of the compounds with a filed dose
Pf growth 96h = inhibits malaria parasite growth, 96 h; P. falciparum luciferase reporter growth, 96 h; Potency, µM (top dose mostly 28.7 µM), hits mostly inhibitors; 320,000 tested, 6.9% active; AID 504834
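Delayed-death screen, second-generation endpoint: infected erythrocytes, 2% hematocrit, 0.05% parasitemia final; 96 hours at 37 C, 5% CO2; luciferase detection reagent; luminescence decrease equals reduced growth.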
Pf growth 48h = inhibits P. falciparum growth in the first generation, 48 h | P. falciparum luciferase growth in erythrocytes, 48 h | Potency, µM (top dose mostly 28.7 µM), usual class: inhibitors | 310,000 tested, 5.9% active | AID 504832
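Erythrocytes infected with P. falciparum carrying an integrated firefly luciferase reporter (2% hematocrit, 0.1% parasitemia final) were exposed to compounds in RPMI 1640 with 0.5% Albumax at 37 C, 5% CO2. Growth inhibition was scored as reduced luminescence.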
SARS PLP yeast = blocks SARS-CoV papain-like protease in a yeast assay. S. cerevisiae expressing SARS-CoV PLpro, growth rescue. Potency, µM (titrated, usually from 32.9 µM), hits mostly activators. 330,000 tested, 0.19% active. AID 485353; calls by dose curve; note: nearly all actives have a fitted effect of over 55% in size
Shiga toxin inh = blocks Shiga toxin action in Vero cells. 290,000 tested, 9.2% active. Vero cells, Shiga toxin protein synthesis inhibition reporter. AID 2315. inhibition, % at 38.7 µM; in the data active = inhibition mostly above about 28%, no sharp cut-off; inactive = mostly below about 43%
Each line names hits and unclear results; the compound was inactive in the other large screens. Unless noted, calls come from the whole dose curve; as a rule, active = well fitted inhibition curve with a large enough effect; inconclusive = small, poorly fitted or top-dose-only effect, or another doubt; inactive = no such curve, though single readings can be large or run the other way.

COc1ccccc1CCNC(=O)c1ccc(NC(=O)CC2SC(N3CCCC3)=NC2=O)cc1 (stereo unspecified)	Pf growth 96h inconclusive, Pf growth 48h inconclusive (no result: NS1 function inh, CHX counter, Shiga toxin inh)
Cc1nonc1C1CCCN1Cc1nc(-c2ccccc2Cl)oc1C (stereo unspecified)	Pf growth 48h inconclusive
O=C(NC(=S)Nc1cccc2c(O)cccc12)c1ccco1	CHX counter 25.8, Pf growth 96h inconclusive, Pf growth 48h inconclusive, Shiga toxin inh 108.6
Cc1nn(-c2ccccc2)c(N2CCCC2)c1/C=N/NC(=S)Nc1cc(C(F)(F)F)ccc1Cl	Pf growth 96h 4.15µM, Pf growth 48h 11.7µM
Cc1cc(C)c(S(=O)(=O)c2ccccc2C)c(SCC(C)C)n1	Pf growth 96h 11.7µM, Pf growth 48h inconclusive
O=C(NCc1ccccc1CN1CCCC1)c1cc2ccccc2o1	Pf growth 96h inconclusive, Pf growth 48h inconclusive (no result: NS1 function inh, CHX counter, Shiga toxin inh)
O=C(Nc1cccc2ccccc12)c1ccc(Br)o1	Pf growth 96h 15µM
O=C(/C=C/c1ccc2c(c1)OCO2)Nc1ccc(Cl)cn1	CHX counter 34, Shiga toxin inh 78 (no result: NS1 function inh)
O=C(Nc1ccc(N2CCOCC2)cc1)c1cc2c(s1)CCCC2	CHX counter 17.0
Cc1ccc(C2C3=C(CC(C)(C)CC3=O)N=C3c4ccccc4C(=O)C32)cc1 (stereo unspecified)	NS1 function inh inconclusive, Pf growth 48h 8.28µM
O=C(NC(=S)Nc1ccccc1Cl)c1ccco1	CHX counter 44.2, Shiga toxin inh 89.7
CCNC(=S)N=Nc1c(O)[nH]c2ccc([N+](=O)[O-])cc12	Pf growth 96h 6.57µM, Pf growth 48h inconclusive (no result: NS1 function inh)
CC1(C)CC(=O)C(Sc2ccccc2[N+](=O)[O-])=C(O)C1	none
O=S1(=O)CCN2N=C(C34CC5CC(CC(C5)C3)C4)SC2=N1	none (no result: NS1 function inh)
CCOc1ccc(-c2[nH]ncc2-c2csc(C)n2)c(O)c1	none
Cc1ccc([N+](=O)[O-])cc1NC(=S)NC(=O)c1c(Cl)cnn1C	none
OCC1(Cc2ccccc2C(F)(F)F)CCN(Cc2ccc3c(c2)CCO3)CC1	Pf growth 96h inconclusive, Pf growth 48h 12µM
CCCCC/C=C\C/C=C\C/C=C\C/C=C\CCCC(=O)N[C@H](C)CO	none (no result: NS1 function inh, Pf growth 96h, Pf growth 48h, SARS PLP yeast)
COc1cc(C)c(/C=C(\C#N)C(=O)Nc2cccc(C)c2)cc1C(C)C	none
CCOC(=O)C(NC(C)=O)C(OC(C)=O)c1cccc([N+](=O)[O-])c1 (stereo unspecified)	none
COc1ccc(NC(=O)Nc2ccc3c(c2)CCC3)cc1OC	CHX counter 17, Pf growth 96h inconclusive
CS/C(=N\S(=O)(=O)c1cccs1)NC(=O)CSc1nc2ccccc2s1	Pf growth 96h 6.6µM (no result: Pf growth 48h)
CC(C)(C)c1cc(NC(=O)c2ccco2)no1	CHX counter 44, Shiga toxin inh 81
COc1cccc2c1C(=O)C=C(C)C2=O	Pf growth 96h 15µM, Pf growth 48h inconclusive
O=C(NCCS(=O)(=O)N1CCC2(CC1)OCCO2)c1ccc(F)cc1	none (no result: NS1 function inh, CHX counter, Shiga toxin inh)
CN1CCN(C(=O)/C(=C/c2ccccc2F)NC(=O)c2ccccc2)CC1	none
CCOCCCn1c(SCc2nc3ccccc3s2)nc2ccccc2c1=O	CHX counter 87, Pf growth 96h inconclusive, Pf growth 48h inconclusive, Shiga toxin inh 101
CC(=O)Nc1cccc(C(=O)/C=C/c2ccc(F)cc2)c1	CHX counter 29.4, Pf growth 96h inconclusive
Cc1csc(N/N=C/c2ccccc2F)n1	CHX counter 38.5, Shiga toxin inh 56.1 (no result: SARS PLP yeast)
O=C(CSc1ccc(Cl)cc1)NCC1CCCO1 (stereo unspecified)	CHX counter 16.8 (no result: Pf growth 48h)
O=[N+]([O-])c1ccc(N2CCN(c3ccccc3)CC2)nc1	none
Cc1nnc(NC(=O)c2cccc(NC(=O)C(C)C)c2)s1	Pf growth 48h inconclusive (no result: Pf growth 96h)
O=C(Nc1nccs1)c1ccc(N2CCOCC2)c([N+](=O)[O-])c1	CHX counter 50, Shiga toxin inh 86
CN(C(=O)CN(c1ccccc1)S(=O)(=O)c1ccc(F)cc1)C1CCS(=O)(=O)C1 (stereo unspecified)	none
CC(=O)N1CCN(C(=O)c2cccc(S(=O)(=O)NCc3ccccc3)c2)CC1	none (no result: NS1 function inh, CHX counter, Shiga toxin inh)
O=C(/C=C/c1ccc2c(c1)OCO2)NCCSCc1ccc(Cl)cc1Cl	none
Oc1ccccc1CN(CCc1ccccc1)Cc1ccccc1	Pf growth 96h inconclusive, Pf growth 48h inconclusive (no result: Shiga toxin inh)
COc1ccc(/C=C/C2=NN(Cc3ccccc3)C(=O)CC2)cc1	none (no result: NS1 function inh)
COCCn1c(C)cc(C(=O)COC(=O)c2n[nH]c3ccccc23)c1C	CHX counter 11.4, SARS PLP yeast inconclusive
CCOC(=O)CNS(=O)(=O)c1ccc(S(=O)(=O)NC2CC2)cc1	Pf growth 96h inconclusive (no result: Shiga toxin inh)
Nc1nc2c(c(=O)[nH]1)N(C=O)[C@H](CNc1ccc(C(=O)N[C@@H](CCC(=O)O)C(=O)O)cc1)CN2	none (no result: NS1 function inh, CHX counter, SARS PLP yeast, Shiga toxin inh)
Cc1noc(C(=O)Nc2cccnc2)c1Cl	none (no result: Pf growth 48h)
CCCCOc1ccccc1NC(=O)CC1Nc2ccccc2NC1=O (stereo unspecified)	Pf growth 48h 1.7µM
Cc1cc(C(=O)Nc2ccon2)c(C)o1	Pf growth 96h inconclusive (no result: NS1 function inh)
COc1ccccc1NC(=O)CC(=O)c1ccccc1	Shiga toxin inh 55.3
CCN(C(=O)Cc1cccs1)c1nnc(-c2cccnc2)s1	CHX counter 28, Shiga toxin inh 48
COc1ccc(CNCCc2cccc(F)c2)c2ccccc12	Pf growth 96h 13µM, Pf growth 48h inconclusive
COc1cccc(CN(CC(=O)NC2CCCC2)C(=O)Cn2nnc(-c3cccs3)n2)c1	none
O=C(NC1CCCCC1)c1cc([N+](=O)[O-])[nH]n1	NS1 function inh inconclusive
FC(F)(F)c1ccccc1CN1CCN(Cc2ccccc2)CC1	none (no result: Pf growth 48h)
COCC(=O)Nc1ccc(Nc2ccccc2)cc1	NS1 function inh inconclusive, Shiga toxin inh 61
COC(=O)c1cccc(NC(=O)c2cnoc2C)c1	CHX counter 27.6, Shiga toxin inh 52.0
O=C(Cc1ccc2ccccc2c1)Nc1ccccc1Br	Pf growth 96h 3.29µM, Pf growth 48h inconclusive
CN(C)S(=O)(=O)c1ccc(C(=O)Nc2nnc(SCc3cccc(F)c3)s2)cc1	none
CC(NC(=O)COC(=O)CCc1ccc(S(=O)(=O)N2CCOCC2)cc1)C1CC2CCC1C2 (stereo unspecified)	CHX counter 36.4
OC(Cn1ccnc1)c1ccc(Cl)cc1Cl (stereo unspecified)	Pf growth 96h 9.28µM, Pf growth 48h 10.4µM
Cc1sc(NC(=O)c2ccco2)c(C(c2cccnc2)N2CCN(CCO)CC2)c1C (stereo unspecified)	Pf growth 96h inconclusive, Pf growth 48h inconclusive (no result: NS1 function inh)
CC(=O)Nc1cccc(C(=O)/C=C/c2ccc(/C=C/C(=O)c3cccc(NC(C)=O)c3)cc2)c1	CHX counter 35.4, Pf growth 96h 9.28µM, Pf growth 48h 2.94µM
CCC(C(=O)c1ccc(O)cc1)c1ccccc1 (stereo unspecified)	Pf growth 48h 13.1µM
COC(=O)C/C=C/[C@@H](C)[C@@H](/C=N/OC[C@H]1O[C@H](c2ccccc2)C=C[C@@H]1Oc1ccc(OC)cc1)OC	Pf growth 96h inconclusive
COc1cc(NC(=O)COc2cccc(C)c2C)ccc1NC(=O)c1ccco1	Pf growth 96h inconclusive

Source: PubChem BioAssay
